Measurements published in PubChem BioAssay.
Activity calls are given as the source filed them.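 Rule for the calls, unless noted: active = inhibition above 20% together with a positive visual image hit; inconclusive = visual image hit but inhibition not above 20%; inactive = no visual image hit.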

assay: inhibitors of TNFa-induced NFkB p65 translocation, primary screen, imaging, HUVEC, MLSMR starter and 10KST1 sets (AID 438); conditions: HUVEC TNFa-induced p65 nuclear translocation; cell count: measured here: nuclei count (cytotoxicity indicator), at 2.08 µM; inhibition: at 2 µM, stronger effect = higher value, 0% TNFa-plus-vehicle, 100% no-TNFa wells;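 note: compound added about 3h40 before a 20 min TNFalpha stimulation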;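 for inhibition: signal is the nuclear over cytoplasmic p65 intensity ratio per well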

Compound	cell count	inhibition
CC(=O)Nc1ccc(Oc2cc(C#N)c(C#N)cc2N2CCCCCC2)cc1	305	-7.7% (inactive)
COc1ccc2cnn(-c3ccccc3)c(=O)c2c1OC	342	-1.2% (inactive)
COC(=O)c1[nH]c2ccccc2c1NC(=O)CN1CCC(C(N)=O)(N2CCCCC2)CC1	259	3.8% (inactive)
CCOC(=O)CSc1nc2cc(C(=O)NCc3ccco3)ccc2c(=O)n1-c1ccc(F)cc1	329	7.7% (inactive)
CSc1nnc2c3ccccc3n(Cc3ccccc3)c2n1	295	-0.5% (inactive)
O=C(c1cccs1)c1cn(CC(=O)N2CCc3ccccc3C2)c2ccccc12	785	-2.9% (inactive)
Cc1ccccc1CN1CCN(CC(=O)NCc2ccco2)C1=O	395	-1.7% (inactive)
Cc1ccc(CC23CN4CCN(CC(C4)C2O)C3)c(C)c1 (stereo not given)	435	0% (inactive)
C[C@H](NC(=O)Nc1ccccc1F)C(=O)O	294	-8.5% (inactive)
COc1cc(-c2c(C#N)c(N)nc3c2CCCC3)cc(OC)c1OC	620	-8.6% (inactive)
Cc1ccc(S(=O)(=O)N2CCCC2C(=O)OCc2ccco2)cc1 (stereo not given)	411	-8.4% (inactive)
COC(=O)c1ccc(CN(c2ccccc2OC)S(=O)(=O)c2cccs2)o1	666	8.1% (inactive)
CCOc1ccc(C(c2nnnn2Cc2ccccc2)N2CCN(C(=O)c3ccco3)CC2)cc1 (stereo not given)	621	-0.2% (inactive)
CCOC(=O)Cc1nnc(NC(=O)CSc2nnc3c4ccccc4n(C(C)C)c3n2)s1	359	-7.7% (inactive)
O=C(NC1CCCC1)c1cc(-c2cccs2)on1	443	-5.1% (inactive)
Cc1ccc(-c2c3c(=O)n(C)c(=O)n(C)c3cn2CCCN2CCOCC2)cc1	761	4.5% (inactive)
Cc1nnc(C)c2c(C)n(-c3ccc(Br)cc3)c(C)c12	305	2.5% (inactive)
O=C(CCCn1c(=O)c2sccc2n(CC(=O)NCc2ccco2)c1=O)NCc1ccco1	263	2.8% (inactive)
CCOc1ccc2nc(NC(=O)C(NS(=O)(=O)c3cccs3)C(C)C)sc2c1 (stereo not given)	390	10% (inactive)
Cc1cc(NC(=O)COC(=O)c2cccc(S(=O)(=O)N3CCOCC3)c2)no1	457	-26.1% (inactive)

Compound	cell count	inhibition
Cc1nc2sc(C(c3cccc(F)c3)N3CCN(C(=O)c4ccco4)CC3)c(O)n2n1 (stereo not given)	228	-2.8% (inactive)
O=C(O)C1CC(=O)N(c2ccc(OCc3c(F)cccc3Cl)cc2)C1 (stereo not given)	571	-18.3% (inactive)
N#C/C(C(=O)N1CCOCC1)=C1/SC=C(c2ccccc2)N1c1ccccc1	327	-5.5% (inactive)
CCCC(C)C1C(C#N)=C(N)Oc2cc(C)oc(=O)c21 (stereo not given)	396	-15.6% (inactive)
Cc1cc(NC(=O)c2ccccc2Oc2ccccc2)no1	708	-0.2% (inactive)
CC(C)(C)c1cc(C(=S)N2CCN(CCO)CC2)cc(C(C)(C)C)c1O	667	-1.4% (inactive)
CCC(C)NC(=O)C1CCCN(S(=O)(=O)c2ccc(-n3cnnn3)cc2)C1 (stereo not given)	518	-5.4% (inactive)
CC1(C)C2CCC1(CS(=O)(=O)NCc1ccc(C(=O)O)cc1)C(=O)C2 (stereo not given)	517	-16.3% (inactive)
Cc1nnc(NC(=O)Nc2cccc(Cl)c2)s1	481	-9.3% (inactive)
O=C(CN1CCOCC1)N1CCN(C(=O)CN2CCOCC2)CC1	557	-51% (inactive)
COc1ccc2c(c1OC)C(=O)OC2Nn1cncn1 (stereo not given)	334	-9.5% (inactive)
N#Cc1cnc(SCC(=O)Nc2ccccc2C(F)(F)F)nc1N	743	2.2% (inactive)
O=C(NCc1ccco1)C1CC(=O)N(c2ccc(F)cc2)C1 (stereo not given)	375	3.6% (inactive)
CCOC(=O)C1CCCN(c2nc3ccccc3nc2C(C#N)C(=O)NCc2ccccc2)C1 (stereo not given)	703	9.6% (inactive)
CCOc1cc(C)c(Cl)cc1S(=O)(=O)N(C)C	682	-14.7% (inactive)
Cc1c(C(=O)O)oc2ccc(S(=O)(=O)NCCC3=CCCCC3)cc12	652	9.2% (inactive)
CCOC(=O)CSC1=Nc2ccccc2C2=NC(CC(=O)NCc3ccc(OC)cc3)C(=O)N12 (stereo not given)	463	-13.6% (inactive)
COc1ccc(C(F)(F)F)cc1NC(=O)c1nc2nc(C)cc(C(F)F)n2n1	800	16.4% (inactive)
CCSc1nc2c(c(=O)n(C)c(=O)n2C)n1Cc1ccc(Cl)cc1	440	3.3% (inactive)
O=C(COC(=O)c1ccco1)NCc1cccs1	516	-13% (inactive)

assay: inhibitors of mutant huntingtin aggregation, primary screen, imaging, exon1htt(103Q)mCFP cells, high-content imaging (AID 483;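 active = visual image review flags a hit and inhibition of aggregation exceeds 20%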;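 note: compound exposure lasted 3 days before fixation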;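 for nuclei count: percent of the per-plate median nuclei count of sample wells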); conditions: exon1htt(103Q)mCFP cell line, aggregate imaging, at 2 µM; inhibition of aggregation: stronger effect = higher value; nuclei count: measured here: cell count, toxicity

Compound	inhibition of aggregation	nuclei count [%]
CC(=O)Nc1ccc(Oc2cc(C#N)c(C#N)cc2N2CCCCCC2)cc1	-9.6% (inactive)	91.5
COc1ccc2cnn(-c3ccccc3)c(=O)c2c1OC	-8.5% (inactive)	107
COC(=O)c1[nH]c2ccccc2c1NC(=O)CN1CCC(C(N)=O)(N2CCCCC2)CC1	6.6% (inactive)	72.7
CCOC(=O)CSc1nc2cc(C(=O)NCc3ccco3)ccc2c(=O)n1-c1ccc(F)cc1	-7.1% (inactive)	104
CSc1nnc2c3ccccc3n(Cc3ccccc3)c2n1	3.5% (inactive)	92.5
O=C(c1cccs1)c1cn(CC(=O)N2CCc3ccccc3C2)c2ccccc12	-15.5% (inactive)	100
Cc1ccccc1CN1CCN(CC(=O)NCc2ccco2)C1=O	-11.1% (inactive)	97.3
Cc1ccc(CC23CN4CCN(CC(C4)C2O)C3)c(C)c1 (stereo not given)	2% (inactive)	107
C[C@H](NC(=O)Nc1ccccc1F)C(=O)O	4.9% (inactive)	86
COc1cc(-c2c(C#N)c(N)nc3c2CCCC3)cc(OC)c1OC	0.1% (inactive)	101
Cc1ccc(S(=O)(=O)N2CCCC2C(=O)OCc2ccco2)cc1 (stereo not given)	-7.8% (inactive)	99
COC(=O)c1ccc(CN(c2ccccc2OC)S(=O)(=O)c2cccs2)o1	-4.4% (inactive)	113
CCOc1ccc(C(c2nnnn2Cc2ccccc2)N2CCN(C(=O)c3ccco3)CC2)cc1 (stereo not given)	-6.3% (inactive)	101
CCOC(=O)Cc1nnc(NC(=O)CSc2nnc3c4ccccc4n(C(C)C)c3n2)s1	-10.9% (inactive)	94.3
O=C(NC1CCCC1)c1cc(-c2cccs2)on1	-2.2% (inactive)	99.3
Cc1ccc(-c2c3c(=O)n(C)c(=O)n(C)c3cn2CCCN2CCOCC2)cc1	1.2% (inactive)	92.9
Cc1nnc(C)c2c(C)n(-c3ccc(Br)cc3)c(C)c12	-3.9% (inactive)	104
O=C(CCCn1c(=O)c2sccc2n(CC(=O)NCc2ccco2)c1=O)NCc1ccco1	-6.2% (inactive)	98.5
CCOc1ccc2nc(NC(=O)C(NS(=O)(=O)c3cccs3)C(C)C)sc2c1 (stereo not given)	6.2% (inactive)	105
Cc1cc(NC(=O)COC(=O)c2cccc(S(=O)(=O)N3CCOCC3)c2)no1	10.5% (inactive)	106

Compound	inhibition of aggregation	nuclei count [%]
Cc1nc2sc(C(c3cccc(F)c3)N3CCN(C(=O)c4ccco4)CC3)c(O)n2n1 (stereo not given)	-3.1% (inactive)	106
O=C(O)C1CC(=O)N(c2ccc(OCc3c(F)cccc3Cl)cc2)C1 (stereo not given)	-13% (inactive)	100
N#C/C(C(=O)N1CCOCC1)=C1/SC=C(c2ccccc2)N1c1ccccc1	13.8% (inactive)	96.2
CCCC(C)C1C(C#N)=C(N)Oc2cc(C)oc(=O)c21 (stereo not given)	-2.4% (inactive)	68.3
Cc1cc(NC(=O)c2ccccc2Oc2ccccc2)no1	23.9% (inactive)	102
CC(C)(C)c1cc(C(=S)N2CCN(CCO)CC2)cc(C(C)(C)C)c1O	10.4% (inactive)	105
CCC(C)NC(=O)C1CCCN(S(=O)(=O)c2ccc(-n3cnnn3)cc2)C1 (stereo not given)	13.6% (inactive)	104
CC1(C)C2CCC1(CS(=O)(=O)NCc1ccc(C(=O)O)cc1)C(=O)C2 (stereo not given)	1.1% (inactive)	90.1
Cc1nnc(NC(=O)Nc2cccc(Cl)c2)s1	-4.3% (inactive)	66.7
O=C(CN1CCOCC1)N1CCN(C(=O)CN2CCOCC2)CC1	-14% (inactive)	120
COc1ccc2c(c1OC)C(=O)OC2Nn1cncn1 (stereo not given)	-11.1% (inactive)	113
N#Cc1cnc(SCC(=O)Nc2ccccc2C(F)(F)F)nc1N	15.1% (inactive)	102
O=C(NCc1ccco1)C1CC(=O)N(c2ccc(F)cc2)C1 (stereo not given)	-0.9% (inactive)	97.4
CCOC(=O)C1CCCN(c2nc3ccccc3nc2C(C#N)C(=O)NCc2ccccc2)C1 (stereo not given)	-4.3% (inactive)	103
CCOc1cc(C)c(Cl)cc1S(=O)(=O)N(C)C	-26.4% (inactive)	113
Cc1c(C(=O)O)oc2ccc(S(=O)(=O)NCCC3=CCCCC3)cc12	5% (inactive)	88
CCOC(=O)CSC1=Nc2ccccc2C2=NC(CC(=O)NCc3ccc(OC)cc3)C(=O)N12 (stereo not given)	-2.2% (inactive)	64.2
COc1ccc(C(F)(F)F)cc1NC(=O)c1nc2nc(C)cc(C(F)F)n2n1	14.9% (inactive)	94.5
CCSc1nc2c(c(=O)n(C)c(=O)n2C)n1Cc1ccc(Cl)cc1	0.4% (inactive)	106
O=C(COC(=O)c1ccco1)NCc1cccs1	-4.6% (inactive)	93.5
